High-throughput results as filed in PubChem.
GCN5L2 inh-1 – GCN5L2 (KAT2A) acetyltransferase inhibition. Q92830. GCN5L2 HAT assay, ThioGlo1 CoA-SH fluorescence. Potency, µM (doses to about 58.9 µM), for inactives: at the top dose activity change, negative = inhibition, actives largely listed as inhibitors. hit rate 0.21% among 390,000; also: potency is read from the fitted curve at half-maximal effect; % is scaled to controls: 0 for no effect and ±100 for the full control effect
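Fluorescence readout, Ex340nm/Em540nm: ThioGlo1 (50uM final) reacts with free CoA thiol released as 20nM GCN5L2 acetylates H3(1-25) peptide (75uM) using acetyl-CoA (70uM). Compound and enzyme sat 15 min beforehand; 20 min room-temperature reaction.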
VDR inhibitor – vitamin D3 receptor (human) inhibition; P11473; VDR-SRC2-3 peptide fluorescence polarization, 2 h; Potency, µM, for the others: max response, negative = inhibition, usual class: inhibitors; hit rate 0.93% among 400,000; AID 504847; also: potency is read from the fitted curve at half-maximal effect; % is scaled to controls: 0 for no effect and ±100 for the full control effect
Target sequence (P11473 whole entry, looked up): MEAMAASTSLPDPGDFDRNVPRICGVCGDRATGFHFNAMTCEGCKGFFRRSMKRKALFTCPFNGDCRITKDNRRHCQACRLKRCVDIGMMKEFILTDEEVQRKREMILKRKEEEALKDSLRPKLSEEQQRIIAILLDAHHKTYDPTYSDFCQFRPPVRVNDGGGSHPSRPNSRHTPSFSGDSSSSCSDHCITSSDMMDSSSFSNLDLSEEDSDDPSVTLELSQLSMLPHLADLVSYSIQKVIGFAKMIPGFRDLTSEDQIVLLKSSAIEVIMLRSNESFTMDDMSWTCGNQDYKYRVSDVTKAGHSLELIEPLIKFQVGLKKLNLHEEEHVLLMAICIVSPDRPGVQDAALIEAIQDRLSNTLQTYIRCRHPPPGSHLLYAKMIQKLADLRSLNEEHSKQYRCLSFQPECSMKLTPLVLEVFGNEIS
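Fluorescence polarization assay of small-molecule disruption of VDR binding to coregulator peptide SRC2-3. Compounds and controls pin-transferred, then read after 2 h incubation at ambient room temperature.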
PLK1 PBD block – inhibitors of human PLK1 polo-box domain binding; Potency, µM, for inactives: max response, negative = inhibition, actives largely listed as inhibitors; Plk1 PBD binding of FITC phosphopeptide, fluorescence polarization; hit rate 2.8% among 360,000; also: potency is read from the fitted curve at half-maximal effect; series mostly up to about 57 µM; % is scaled to controls: 0 for no effect and ±100 for the full control effect; nearly all actives have a fitted effect of over 65% in size
DT40 TDP1 CPT – DT40-hTDP1 cell growth loss with CPT; chicken DT40 Tdp1-/-;hTDP1 cells + 20 nM CPT, ATP luminescence, 48 h; Potency, µM (top dose mostly 46.2 µM), inactives show at the top dose activity change, negative = growth inhibition, most hits filed as inhibitors; hit rate 12% among 420,000; also: potency is read from the fitted curve at half-maximal effect; % is scaled to controls: 0 for no effect and ±100 for the full control effect; nearly all actives have a fitted effect of over 55% in size
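Chicken DT40 Tdp1-/- cells complemented with human TDP1, 400 cells/well, exposed to compounds plus 20 nM camptothecin for at least 48 h at 37 C; viability read as ATP content by CellTiter-Glo luminescence.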
TDP1 inh – inhibitors of human tyrosyl-DNA phosphodiesterase TDP1. recombinant TDP1, AlphaScreen DNA substrate cleavage. Potency, µM (highest dose often 130 µM), inactives show at the top dose activity change, negative = inhibition, actives largely listed as inhibitors. hit rate 0.28% among 350,000; also: potency is read from the fitted curve at half-maximal effect; % is scaled to controls: 0 for no effect and ±100 for the full control effect; nearly all actives have a fitted effect of over 40% in size
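Tdp1 1 nM final; 15 min RT w/ cpd; substrate 15 nM, 5 min; beads 10 ug/ml, 10 min; AlphaScreen read. Neg ctrl: no enzyme.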
TDP1 cell noCPT – qHTS for Inhibitors of human tyrosyl-DNA phosphodiesterase 1 (TDP1): qHTS in cells in absence of CPT; DT40 Tdp1-/- hTDP1 cells, no CPT, ATP luminescence, 48 h; Potency, µM (series often up to 46.2 µM), without a hit: at the highest dose activity change, negative = growth inhibition, most hits filed as inhibitors; hit rate 15% among 420,000; also: potency is read from the fitted curve at half-maximal effect; % is scaled to controls: 0 for no effect and ±100 for the full control effect; nearly all actives have a fitted effect of over 55% in size
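Chicken DT40 Tdp1-/- cells stably complemented with human TDP1 were seeded at 400 cells/well with DMSO in place of 20 nM camptothecin. After compound pinning, cells grew at least 48 hr at 37 °C; viability read by CellTiter-Glo luminescence.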
GCN5L2 inh-2 – human KAT2A HAT inhibition, hit confirmation; shares compounds with GCN5L2 inh-1; GCN5L2 HAT, ThioGlo1 CoA fluorescence, 20 min; Potency, µM, usual class: inhibitors; hit rate 70% among 140; AID 588347
* = called active by the depositor; ? = inconclusive; . = no result shown; [ ] = dose if it differs, or a comment. Compounds with a hit are over-represented: about 18% of the library has one in this group of screens. Calls follow the shape of the dose curve; as a rule, active = well fitted curve in the direction sought with a large enough effect; inconclusive = small, poorly fitted or top-dose-only effect, or another doubt; inactive = no such curve, though single readings can be large; an effect the other way counts as inactive or inconclusive.

SMILES	GCN5L2 inh-1	VDR inhibitor	PLK1 PBD block	DT40 TDP1 CPT	TDP1 inh	TDP1 cell noCPT	GCN5L2 inh-2
COc1ccccc1-c1nnc(-c2ccc(C)cc2)o1	.	5.0%	-18.8%	-10.5%	.	?	.
Cc1ccc(S(=O)(=O)N2[C@@H](c3ccc(Br)cc3)C(C(=O)O)=CC[C@H]2c2ccc(Cl)c(Cl)c2)cc1	28.2µM*	?	23.8µM*	-14.6%	-9.4%	-28.2%	12.9*
O=C(Nc1ccc(-c2nc3ccccc3s2)c(O)c1)C1=COCCO1	25.1µM*	?	-14.8%	-29.3%	0.6%	-25.6%	22.9*
COc1ccc(CCn2c(O)cc3nn(-c4nc5ccccc5s4)c(=O)c-3c2C)cc1	25.1µM*	-5.0%	-24.6%	-26.0%	.	16.4µM*	?
CC1CC(=O)C2=C(C1)Nc1nc3ccccc3n1C2c1cccnc1 (stereo unspecified)	-16.5%	-16.9%	-13.6%	-4.7%	-2.5%	-29.8%	.
COc1ccc(C(=O)N/N=C/c2ccc3cccc(OCc4ccccc4)c3n2)cc1	?	-13.7%	0.6%	?	3.1%	8.2µM*	22.9*
CCOC(=O)c1c(C)nc(C)c2c(=O)oc3ccccc3c12	-10.9%	3.5%	-7.1%	?	-6.3%	?	.
Cc1ccc([C@H]2C(C(=O)O)=CC[C@@H](c3ccc(Cl)cc3)N2S(=O)(=O)c2ccc(C)cc2)cc1	14.1µM*	-9.2%	?	?	1.2%	?	?
COc1ccc(CC(=O)n2[nH]c(=O)ccc2=O)cc1OC	?	44.7µM*	6.7µM*	?	12.3%	?	36.3*
CC1CCCCN1C(=O)CNCc1ccc(F)cc1 (stereo unspecified)	-14.5%	-13.7%	-0.1%	4.1%	.	-10.5%	.
O=C(Cc1ccccc1[N+](=O)[O-])NCC(O)c1ccc2c(c1)OCO2 (stereo unspecified)	.	-9.4%	-12.9%	-3.7%	.	-11.8%	.
CCOC(=O)CN1C(=O)N[C@@H](CCc2ccccc2)[C@H](C(=O)OC)[C@H]1C	.	-13.5%	-4.3%	-10.9%	13.7%[12.3 µM]	-20.1%	.
CC1=NOC(=O)/C1=C\c1ccc(-c2cccc(Cl)c2)o1	?	?	0.532µM*	5.8µM*	1.0%	5.17µM*	?
COc1ccccc1CNC(=O)COC(=O)C1CCN(S(=O)(=O)c2ccc(C)c(C)c2)CC1	-1.3%	2.7%	-9.5%	1.4%	0.2%	0.0%	.
CCN(CC)CCOCCOC(=O)C(CC)(CC)c1ccccc1 (tested in a mixture with another compound)	-5.3%	-0.4%	.	.	-2.1%	.	.
Cc1n[nH]c(C)c1S(=O)(=O)N1CCCC(C(=O)NC2CCCCC2)C1 (stereo unspecified)	0.5%	0.5%	-8.9%	-20.7%	.	-16.1%	.
O=[N+]([O-])C(=C1Nc2ccccc2N1)C(Cl)=C(Cl)Cl	35.5µM*	?	-16.0%	?	12.0%	?	22.9*
CCSS(=O)(=O)c1cccc2cccnc12	3.16µM*	15.8µM*	2.67µM*	14.6µM*	8.4%	?	3.63*
C=C(C(C)=O)C(O)c1ccco1 (stereo unspecified)	.	-15.6%	.	.	.	.	.
CC(=O)c1ccc(-c2nc3ccccc3n2C)o1	?	7.2%	-6.6%	?	0.0%	?	18.2*
Cc1cccc(NC(=O)c2sc(-n3nc(C)c(CCC(C)C)c3C)nc2C)c1	-15.3%	-8.4%	.	?	0.5%	?	.
COc1ccc(/C=C/C(=O)N2CCc3c(cnc(C)c3CNC(=O)c3ccsc3)C2)cc1OC	.	.	.	6.2%[9.04 µM]	.	-27.0%	.
O=[N+]([O-])c1ccc2c(c1)C(=Nc1ccccc1)c1ccccc1-2	.	15.0%	-14.6%	1.9%	.	-2.2%	.
